Source: PubChem BioAssay
In the library only some 18% were active in any assay of this set; here they are far more common.
IL1B secr inh: inhibitors of inflammasome signaling (IL-1 beta secretion); THP-1 LPS/ATP IL-1B secretion, AlphaLISA, 16 h; active compounds read low; activity change, % at 57.5 µM; actives 4.7% (n = 360,000); in the data active = activity change below about -50%; inconclusive = mostly about -30% to -49%; note: % is set by controls: 0 for no effect and ±100 for the full control effect
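Secreted IL-1B measured by AlphaLISA bead assay after 16 h compound exposure of THP-1 cells; compounds (final up to 57.5 uM) added 1 h before LPS (250 ng/mL) and ATP (1.25 mM) stimulation; lower signal means less secretion.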
TDP1 cell CPT: DT40-hTDP1 cell growth loss with CPT. actives 12% (n = 420,000). chicken DT40 Tdp1-/-;hTDP1 cells + 20 nM CPT, ATP luminescence, 48 h. Potency, µM (titrated, usually from 46.2 µM), without a hit: at the top dose activity change, negative = growth inhibition, most hits filed as inhibitors. AID 686979; note: potency is the fitted concentration of half-maximal effect; % is set by controls: 0 for no effect and ±100 for the full control effect; nearly all actives have a fitted effect of over 55% in size
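Cell growth measured by CellTiter-Glo luminescence after a minimum 48 h, 37 C compound exposure with 20 nM CPT in Tdp1-knockout DT40 cells stably expressing hTDP1, seeded 400/well; qHTS titration format.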
TGFb SMAD3 inh: TGF-b pathway inhibition | HepG2 CAGA-GFP TGF-b/SMAD3 reporter, GFP fluorescence, 18 h; TGF-beta stimulated, 500 pg/mL final | Potency, µM (titrated, usually from 46.1 µM), inactives show at the top dose activity, negative = inhibition, hits mostly inhibitors | actives 1.2% (n = 410,000); note: potency is the fitted concentration of half-maximal effect; % is set by controls: 0 for no effect and ±100 for the full control effect; nearly all actives have a fitted effect of over 65% in size
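First, reporter cells (HEPG2 CAGA-GFP) rested 2 h at 37 degrees C. Next, compounds were pinned in and TGF-beta added to 500 pg/mL final. After 18 h, GFP was imaged per cell and summed per well.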
DT40 TDP1 no CPT: qHTS for Inhibitors of human tyrosyl-DNA phosphodiesterase 1 (TDP1): qHTS in cells in absence of CPT; Potency, µM (highest dose often 46.2 µM), for the others: at the top dose activity change, negative = growth inhibition, usual class: inhibitors; actives 15% (n = 420,000); DT40 Tdp1-/- hTDP1 cells, no CPT, ATP luminescence, 48 h; AID 686978, 2013; note: potency is the fitted concentration of half-maximal effect; % is set by controls: 0 for no effect and ±100 for the full control effect; nearly all actives have a fitted effect of over 55% in size
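DT40 Tdp1-/-;hTDP1 cells, no CPT (DMSO vehicle only), 400 cells/well; compounds pin-transferred; ≥48 hr, 37 °C; CellTiter-Glo 30 min RT dark, luminescence read.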
HepG2 viability: kills HepG2 cells in TGF-b inhibitor counter-screen. AID 588856. actives 0.76% (n = 410,000). HepG2 CAGA-GFP viability, ATP luminescence, 18 h. Potency, µM (highest dose often 46.1 µM), inactives show at the top dose activity change, negative = cytotoxicity, actives largely listed as cytotoxic; note: potency is the fitted concentration of half-maximal effect
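CellTiter-Glo luminescence gave cytotoxicity after 18 hours at 37 degrees C. The cells were HepG2 CAGA-GFP in 1% FBS DMEM, stimulated with 500 pg/mL TGF-beta after compound addition. %Activity was normalised to no-cell wells (complete cell-killing) and DMSO (no toxicity), and curves were fitted and classified.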
TDP1 inh: blocks human tyrosyl-DNA phosphodiesterase 1 | Q9NUW8 | recombinant TDP1, AlphaScreen DNA substrate cleavage | Potency, µM (doses to about 130 µM), for the others: at the highest dose activity change, negative = inhibition, actives largely listed as inhibitors | actives 0.28% (n = 350,000); note: potency is the fitted concentration of half-maximal effect; % is set by controls: 0 for no effect and ±100 for the full control effect; nearly all actives have a fitted effect of over 40% in size
Target sequence (Q9NUW8 whole entry, looked up): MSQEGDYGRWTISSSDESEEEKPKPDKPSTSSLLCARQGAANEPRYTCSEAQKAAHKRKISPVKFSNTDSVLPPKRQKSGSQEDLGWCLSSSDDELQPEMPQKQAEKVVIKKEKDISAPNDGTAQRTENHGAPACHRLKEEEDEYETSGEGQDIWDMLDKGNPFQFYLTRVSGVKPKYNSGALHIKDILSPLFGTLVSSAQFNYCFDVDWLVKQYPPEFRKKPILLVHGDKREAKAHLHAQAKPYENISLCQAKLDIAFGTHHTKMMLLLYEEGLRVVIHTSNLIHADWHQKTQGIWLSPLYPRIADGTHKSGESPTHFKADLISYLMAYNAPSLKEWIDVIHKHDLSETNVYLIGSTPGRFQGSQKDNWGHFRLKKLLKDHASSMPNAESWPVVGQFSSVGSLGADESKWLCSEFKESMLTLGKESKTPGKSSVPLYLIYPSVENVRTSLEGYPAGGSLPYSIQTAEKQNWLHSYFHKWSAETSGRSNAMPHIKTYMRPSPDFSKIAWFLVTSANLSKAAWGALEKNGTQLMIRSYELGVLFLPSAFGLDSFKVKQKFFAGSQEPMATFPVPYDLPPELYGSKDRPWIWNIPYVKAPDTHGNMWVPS
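Tdp1 1 nM final; 15 min RT w/ cpd; substrate 15 nM, 5 min; beads 10 ug/ml, 10 min; AlphaScreen read. Neg ctrl: no enzyme.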
The depositor's hits bear a star; i = inactive; ? = inconclusive; . = no result given; [ ] = dose if it differs, or a comment. Unless noted, calls come from the whole dose curve; as a rule, active = well fitted curve in the direction sought with a large enough effect; inconclusive = small, poorly fitted or top-dose-only effect, or another doubt; inactive = no such curve, though single readings can be large; an effect the other way counts as inactive or inconclusive.

SMILES	IL1B secr inh	TDP1 cell CPT	TGFb SMAD3 inh	DT40 TDP1 no CPT	HepG2 viability	TDP1 inh
COc1ccc(Cl)cc1NC(=O)CSc1nnc(C)n2c1cc1sccc12	.	0%	-4%	-14%	1%	3%
CC1(C)CCN2CCC(C)(C)c3c(O)ccc1c32	14	3.3µM*	61%	3.7µM*	-18%	10%
CCN(CC)C(=O)C1=C(C)N(CCC2=CCCCC2)C(=O)C(CC(=O)NCc2cccc3ccccc23)C1 (stereo not drawn)	-57*	16µM*	?	?	-12%	.
COC(=O)c1sc(N)c(C(=O)OC)c1Cn1ncc(Cl)c(Cl)c1=O	-89*	23µM*	-26%	15µM*	1%	.
Cc1ccc(CSCC(=O)N2CCN(c3ccc(F)cc3)CC2)cc1	-17	26µM*	?	23µM*	-31%	8%
CCc1cc(Cn2nc(-c3ccccc3)cc2C(=O)NCc2ccccc2OC)on1	?	?	?	21µM*	1%	3%
COc1ccc(-c2nc3c(Cl)cc(C(F)(F)F)cn3c2Cc2ccccc2C(F)(F)F)cc1OC	18	-4%	.	-18%	.	.
O=S(Cc1ccc(Br)cc1)Cc1nnc(SCc2ccc(Cl)cc2)n1-c1ccccc1 (stereo not drawn)	-68*	16µM*	0%	18µM*	-32%	2%
O=c1cc(CN2CCN(c3ccccc3)CC2)c2c(ccc3ccccc32)o1	8	?	-21%	?	-4%	3%
COc1ccc(Cl)cc1/C=C/c1ccc2cccc(O)c2n1	93	21µM*	-13%	?	-9%	.
CCCC(=O)Nc1sc(C)c(C)c1C(=O)Nc1cccc(C)c1	-59*	-13%	18%	-7%	3%	1%
O=C(N/N=C/c1cc(Cl)cc(Cl)c1O)c1ccncc1	10	6.5µM*	?	15µM*	-54%	11%
CCc1nc(SCC(=O)Nc2nnc(CC)s2)c2c(=O)n(C)c(=O)n(C)c2n1	-10	6.5µM*	11%	8.2µM*	10%	2%
O=c1c(Cl)c(Cl)cnn1-c1ccccc1	-99*	2.9µM*	?	3.3µM*	14µM*	3%
CCc1ccc(S(=O)(=O)Nc2cc(-c3cn4ccccc4n3)ccc2C)cc1	.	?	-20%	?	-43%	0%
CCN(CC)CCN(C)C(=O)c1ccc(-c2ccccc2)nc1N(C)C	.	-2%[9.04 µM]	.	-17%	.	.
CN(c1ccccc1)S(=O)(=O)c1ccc(C(=O)Nc2cccc(S(=O)(=O)N3CCOCC3)c2)cc1	-12	7.3µM*	-20%	7.3µM*	-14%	.
CNC(=S)Nc1ccc(-c2nc3ccc(C)cc3s2)cc1	?	2%	?	?	-21%	5%
Cc1onc(-c2ccccc2)c1C(=O)N1CCCCCC1	0	-8%	14%	3%	8%	1%
CCc1ccc(/C(C)=N/NC(=O)c2ccccn2)cc1	0	-3%	5%	4%	-5%	6%
CC(=O)N(c1ccccc1C)C1CCCC1	6	-7%	-1%	?	21%	2%
CCC(=O)Oc1cccc(C(=O)Nc2cccc(NC(=O)c3ccco3)c2)c1	-4	-20%	-8%	-16%	-3%	.
Cc1[nH]c2ccccc2c1SCc1nnc(SCc2ccccc2)n1C	-57*	-15%	-11%	?	4%	6%
Cc1ccc(NC(=S)N(CCCN2CCCC2)Cc2cccn2Cc2ccc(Cl)cc2)cc1C	-4	?	18µM*	21µM*	11µM*	8%
CCN(CC)N=Nc1ccc(S(=O)(=O)Nc2nc(C)cc(C)n2)cc1	13	8%	-3%	-24%	1%	4%
SMILES	IL1B secr inh	TDP1 cell CPT	TGFb SMAD3 inh	DT40 TDP1 no CPT	HepG2 viability	TDP1 inh
CCOc1ccc(CCNC(=O)c2cc3c(=O)n(C)c4ccccc4c3n2C)cc1OCC	.	23µM*	3%	12µM*	-18%	0%
CCOC(=O)[C@H]1[C@H]2COc3ccc(C)cc3[C@@H]2N2C(=O)c3cc(OC)c(OC)cc3NC(=O)[C@@]12C	-15	?	-3%	?	-9%	0%
COc1cc2ncnc(NCc3cccc(F)c3F)c2cc1OC	12	?	?	?	-8%	.
CCN1C(=O)[C@@H]2C(C(=O)c3cnccn3)=NN[C@@H]2C1=O	3	-12%	11%	-9%	-13%	4%
Cc1cc(C)cc(NC2=C(c3ccccc3)C(=O)c3ccccc32)c1	.	21µM*	?	?	-38%	12%
O=C(CNC(=O)c1ccccc1Cl)N/N=C/c1ccc([N+](=O)[O-])s1	-56*	21µM*	13µM*	21µM*	10µM*	-1%
Cc1ccc(C(=O)N2CCC(C(=O)c3ccc(F)cc3)CC2)cc1	-1	?	-27%	?	0%	.
COC(=O)c1ccc(CNC(=O)/C=C/[C@H]2O[C@@H](n3cc(C)c(=O)[nH]c3=O)C[C@@H]2O)cc1	10	-7%	3%	-1%	-2%	.
O=C(Nc1ccc2nc(SCc3ccccc3)sc2c1)c1cccc(F)c1	.	-27%	-15%	-26%	-32%	-2%
CN(C)c1ccccc1C(=O)N1CCC(n2nccc2NC(=O)C2CC2)CC1	-13	5%	-8%	0%	-1%	6%
O=C(NCCc1nnc2n1CCN(Cc1ccsc1)CC2)c1ccc(F)cc1	.	-1%	.	-7%	.	.
CCN(CC)S(=O)(=O)c1ccc(Cl)c(C(=O)NC2CCN(Cc3ccccc3)CC2)c1	-9	16µM*	?	13µM*	-3%	.
Cc1ccc2nc3n(c(=O)c2c1)-c1cc(Cl)ccc1C(=O)NC3Cc1ccc(O)cc1 (stereo not drawn)	.	.	.	.	.	1%
COc1ccc(C(=O)c2ccc([N+](=O)[O-])cc2)cc1S(=O)(=O)N1CCC(C(=O)O)CC1	6	15%	2%	-15%	-3%	8%
